# According to PubChem BioAssay (NCATS):
# Values joined by “and” are separate entries in the source; they are usually repeats but may differ in a detail not shown here. Equal values may be shown once. Records with an inconclusive call do not appear. A number with no mark means an inactive call. Active and inactive are the calls of the source. Calls come from the whole dose curve; as a rule, active = well fitted inhibition curve with a large enough effect; inconclusive = small, poorly fitted or top-dose-only effect; inactive = flat fitted curve, though single readings scatter.
# What was measured:
# CRL-7250 = normal cell line; test: Cytotoxic Profiling of Annotated Libraries Using Quantitative High-Throughput Screening (AID 1296008); conditions: Five cell lines viability, CellTiter-Glo ATP luminescence, 48-72 h; max response: stronger effect = lower value; for max response: % is set by controls: 0 for no effect and ±100 for the full control effect
# Summary of the method: (§1)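 Compounds were pin-transferred onto cells and incubated 48 or 72 hr at 37 degree Celsius, 95% humidity. CellTiter-Glo was added, plates sat 10 min at room temperature, then ATP-coupled luminescence was imaged as the viability read-out.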
# HEK293 = test: as above; conditions: Five cell lines viability, CellTiter-Glo ATP luminescence, 48-72 h; max response: stronger effect = lower value
# Summary of the method: as §1
# PC15 = test: qHTS profiling for inhibitors of Plasmodium falciparum proliferation (AID 504749); conditions: P. falciparum in erythrocytes, SYBR Green DNA, 72 h; series mostly up to 28.7 µM
# Summary of the method: (§2)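 Quantitative HTS: compounds pinned into medium, infected erythrocytes added (0.3% parasitemia, 2.5% hematocrit), 72 h culture at 37 C under 5% CO2. Saponin/Triton lysis with SYBR Green I, overnight RT, then fluorescence read.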
# PC26 = test: as above; conditions: P. falciparum in erythrocytes, SYBR Green DNA, 72 h; series mostly up to 28.7 µM
# Summary of the method: as §2
# PC49 = test: as above; conditions: P. falciparum in erythrocytes, SYBR Green DNA, 72 h; series mostly up to 28.7 µM
# Summary of the method: as §2
# SC27B = test: as above; conditions: P. falciparum in erythrocytes, SYBR Green DNA, 72 h; series mostly up to 28.7 µM
# Summary of the method: as §2
# TAB113 = test: as above; conditions: P. falciparum in erythrocytes, SYBR Green DNA, 72 h; series mostly up to 28.7 µM
# Summary of the method: as §2
# TAB165 = test: as above; conditions: P. falciparum in erythrocytes, SYBR Green DNA, 72 h; series mostly up to 28.7 µM
# Summary of the method: as §2
# W2 = test: as above; conditions: P. falciparum in erythrocytes, SYBR Green DNA, 72 h; series mostly up to 28.7 µM
# Summary of the method: as §2
# TAB109 = test: as above; conditions: P. falciparum in erythrocytes, SYBR Green DNA, 72 h; series mostly up to 28.7 µM
# Summary of the method: as §2
# Note: nearly all actives have a fitted effect of over 60% in size.
# Potency is the fitted concentration of half-maximal effect.
smiles,measurement,setting,value
C[C@]1(c2nc3c(C(N)=O)cccc3[nH]2)CCCN1,max response,CRL-7250,-16.5%
same,max response,HEK293,-23.2%
CC(C)NCC(O)COc1ccc(COCCOC(C)C)cc1 (stereo not drawn),Potency,PC15,inactive
same,Potency,PC26,inactive
same,Potency,PC49,inactive
same,Potency,SC27B,inactive
same,Potency,TAB113,inactive
same,Potency,TAB165,inactive
same,Potency,W2,inactive
same,max response,CRL-7250,-5.09%
same,outcome,CRL-7250,inactive
same,max response,HEK293,4.07% and -17.2%
Cc1cc2c(F)c(Oc3ncnn4cc(OC[C@@H](C)O)c(C)c34)ccc2[nH]1,max response,CRL-7250,-47.3%
same,Potency,HEK293,3.72 µM (active)
CCC(=O)N[C@H]1CC[C@H](C(=O)N(C)c2ccc(-c3nc4ccccc4o3)cc2)C1,max response,CRL-7250,-6.63%
same,Potency,HEK293,20.9 µM (active)
O=NN(CCCl)C(=O)NCCCl,Potency,PC15,inactive
same,Potency,PC26,inactive
same,Potency,PC49,inactive
same,Potency,SC27B,inactive
same,Potency,TAB109,inactive
same,Potency,TAB113,inactive
same,Potency,TAB165,inactive
same,max response,CRL-7250,-1.64%
same,outcome,CRL-7250,inactive
same,outcome,HEK293,inactive; activator
COc1cccc2cc(-c3nc(C4CCC(C(=O)O)CC4)n4ncnc(N)c34)[nH]c12 (stereo not drawn),Potency,CRL-7250,166 nM (active)
same,Potency,HEK293,5.9 µM (active) and 3.66 µM (active)
CCCn1c(=O)c2[nH]c(C34CC5CC3C[C@@H](C5)C4)nc2n(CCC)c1=O,outcome,CRL-7250,inactive
same,max response,HEK293,-11%
CS(=O)(=O)Oc1ccc2c(NC(N)=O)c(C(=O)c3ccc(Cl)cc3Cl)oc2c1,outcome,CRL-7250,inactive
same,max response,HEK293,3.62%
COc1ccc(-c2ccc3c(N4CCOCC4)nc(N4C[C@@H](C)O[C@@H](C)C4)nc3n2)cc1CO,Potency,CRL-7250,296 nM (active)
same,Potency,HEK293,0.662 µM (active)
CCOC(=O)C1=C[C@]2(CC)CCCN3CCc4c(n1c1ccccc41)[C@@H]32,Potency,PC26,15.1 µM (active)
same,Potency,SC27B,12.6 µM (active)
same,Potency,TAB109,10 µM (active)
same,Potency,TAB165,12.6 µM (active)
same,max response,CRL-7250,1.21%
same,outcome,CRL-7250,inactive
CN(C(=O)c1ccc(F)cc1C(F)(F)F)C1CCN(c2nnc(-c3ccnn3C)c3ccccc23)CC1,max response,CRL-7250,-27.2% and -23.7%
same,max response,HEK293,-60.8%
NC(N)=NC(=O)c1nc(Cl)c(N)nc1N,Potency,PC15,7.08 µM (active)
same,Potency,TAB109,10 µM (active)
same,Potency,TAB165,11.2 µM (active)
same,Potency,W2,2.13 µM (active)
same,max response,CRL-7250,-0.0311%
same,outcome,CRL-7250,inactive
same,max response,HEK293,-13.2% and 2.01%
O=C1[C@H](Cc2ccc(O)cc2)N2C(=O)CCN(C(=O)NCc3ccccc3)[C@H]2CN1Cc1cccc2ccccc12,max response,CRL-7250,-59.7%
same,Potency,HEK293,2.09 µM (active)
COc1ccc(C2=N[C@H](c3ccc(Cl)cc3)[C@H](c3ccc(Cl)cc3)N2C(=O)N2CCNC(=O)C2)c(OC(C)C)c1,Potency,CRL-7250,3320 nM (active)
same,Potency,HEK293,11.8 µM (active)
CC1(C)Cc2c(-c3ccccc3)c(-c3ccc(Cl)cc3)c(CC(=O)O)n2C1,max response,CRL-7250,2.44%
same,Potency,HEK293,14.6 µM (active)
OCCn1cc(-c2cnc3nnn(Cc4ccc5ncccc5c4)c3n2)cn1,max response,CRL-7250,-20.1%
same,max response,HEK293,-13.9%
Oc1cccc(-c2nc(N3CCOCC3)c3oc4ncccc4c3n2)c1,Potency,CRL-7250,76.2 nM (active)
same,Potency,HEK293,0.171 µM (active)
O=C(c1cc(Cc2n[nH]c(=O)c3ccccc23)ccc1F)N1CCN(C(=O)C2CC2)CC1,Potency,CRL-7250,9350 nM (active)
same,max response,HEK293,-77.6%
CCN(CC)CCCC(C)Nc1nc(C)cc(Nc2ccc3nc(C)cc(N)c3c2)n1 (stereo not drawn),max response,CRL-7250,-4.56%
same,max response,HEK293,-11.7%
O=C(NOC[C@H](O)CO)c1ccc(F)c(F)c1Nc1ccc(I)cc1F,Potency,CRL-7250,3.32 µM (active) and 3.66 µM (active)
same,outcome,HEK293,inactive
CC(c1cc2ccccc2s1)N(O)C(N)=O (stereo not drawn),Potency,PC15,inactive
same,Potency,PC49,inactive
same,Potency,SC27B,inactive
same,Potency,TAB109,inactive
same,Potency,TAB113,inactive
same,Potency,TAB165,inactive
same,Potency,W2,inactive
same,max response,CRL-7250,-2.06%
same,outcome,CRL-7250,inactive
same,outcome,HEK293,inactive
CNC(=O)c1ccc(C)c(-n2c(C)cc(OCc3ccc(F)cc3F)c(Br)c2=O)c1,max response,CRL-7250,-9.42%
same,Potency,HEK293,11.6 µM (active)
CCOc1cc(C(=O)Nc2ccc(Cl)c(-c3nc4ccccc4[nH]3)c2)cc(OCC)c1OCC,outcome,CRL-7250,inactive
same,Potency,HEK293,16.6 µM (active)
Cc1c(CN2CCN(C(=O)C(C)C)CC2)sc2c(N3CCOCC3)nc(-c3cnc(N)nc3)nc12,Potency,CRL-7250,118 nM (active)
same,Potency,HEK293,0.187 µM (active)
COc1cc2c(cc1OC)CN(CCc1ccc(NC(=O)c3cccc4c(=O)c5cccc(OC)c5[nH]c34)cc1)CC2,max response,CRL-7250,0.448% and -2.79%
same,Potency,HEK293,11.8 µM (active) and 7.31 µM (active)
